# Compound activity as filed in PubChem.
# The list is not random: actives were taken first. Their share in the collection is about 10%.
# HP1b binding inh: HP1-beta chromodomain-methylated histone interaction inhibition; AID 540317; AlphaScreen HP1-beta / biotin-H3K9me3 peptide binding; 390,000 tested, 0.56% active; Potency, µM (top dose mostly 114 µM), for the others: at the highest dose activity change, negative = inhibition, most hits filed as inhibitors; P83916; note: nearly all actives have a fitted effect of over 70% in size
#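 Compound inhibition of the preformed complex between 50 nM HP1-beta and 50 nM biotinylated H3K9me3 peptide was read by AlphaScreen. Buffer was PBS pH 7.4 with 0.01% Tween-20. Incubations ran 30 min at room temperature, with 10 ug/mL donor/acceptor beads.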
# BAZ2B block: BAZ2B (human) inhibition; Potency, µM (series often up to 114 µM), for inactives: at the top dose activity change, negative = inhibition, usual class: inhibitors; Q9UIF8; AlphaScreen BAZ2B-H3K14Ac peptide displacement; AID 504333; 360,000 tested, 4.4% active; note: % is set by controls: 0 for no effect and ±100 for the full control effect; nearly all actives have a fitted effect of over 60% in size
# Target sequence (Q9UIF8 whole entry, looked up): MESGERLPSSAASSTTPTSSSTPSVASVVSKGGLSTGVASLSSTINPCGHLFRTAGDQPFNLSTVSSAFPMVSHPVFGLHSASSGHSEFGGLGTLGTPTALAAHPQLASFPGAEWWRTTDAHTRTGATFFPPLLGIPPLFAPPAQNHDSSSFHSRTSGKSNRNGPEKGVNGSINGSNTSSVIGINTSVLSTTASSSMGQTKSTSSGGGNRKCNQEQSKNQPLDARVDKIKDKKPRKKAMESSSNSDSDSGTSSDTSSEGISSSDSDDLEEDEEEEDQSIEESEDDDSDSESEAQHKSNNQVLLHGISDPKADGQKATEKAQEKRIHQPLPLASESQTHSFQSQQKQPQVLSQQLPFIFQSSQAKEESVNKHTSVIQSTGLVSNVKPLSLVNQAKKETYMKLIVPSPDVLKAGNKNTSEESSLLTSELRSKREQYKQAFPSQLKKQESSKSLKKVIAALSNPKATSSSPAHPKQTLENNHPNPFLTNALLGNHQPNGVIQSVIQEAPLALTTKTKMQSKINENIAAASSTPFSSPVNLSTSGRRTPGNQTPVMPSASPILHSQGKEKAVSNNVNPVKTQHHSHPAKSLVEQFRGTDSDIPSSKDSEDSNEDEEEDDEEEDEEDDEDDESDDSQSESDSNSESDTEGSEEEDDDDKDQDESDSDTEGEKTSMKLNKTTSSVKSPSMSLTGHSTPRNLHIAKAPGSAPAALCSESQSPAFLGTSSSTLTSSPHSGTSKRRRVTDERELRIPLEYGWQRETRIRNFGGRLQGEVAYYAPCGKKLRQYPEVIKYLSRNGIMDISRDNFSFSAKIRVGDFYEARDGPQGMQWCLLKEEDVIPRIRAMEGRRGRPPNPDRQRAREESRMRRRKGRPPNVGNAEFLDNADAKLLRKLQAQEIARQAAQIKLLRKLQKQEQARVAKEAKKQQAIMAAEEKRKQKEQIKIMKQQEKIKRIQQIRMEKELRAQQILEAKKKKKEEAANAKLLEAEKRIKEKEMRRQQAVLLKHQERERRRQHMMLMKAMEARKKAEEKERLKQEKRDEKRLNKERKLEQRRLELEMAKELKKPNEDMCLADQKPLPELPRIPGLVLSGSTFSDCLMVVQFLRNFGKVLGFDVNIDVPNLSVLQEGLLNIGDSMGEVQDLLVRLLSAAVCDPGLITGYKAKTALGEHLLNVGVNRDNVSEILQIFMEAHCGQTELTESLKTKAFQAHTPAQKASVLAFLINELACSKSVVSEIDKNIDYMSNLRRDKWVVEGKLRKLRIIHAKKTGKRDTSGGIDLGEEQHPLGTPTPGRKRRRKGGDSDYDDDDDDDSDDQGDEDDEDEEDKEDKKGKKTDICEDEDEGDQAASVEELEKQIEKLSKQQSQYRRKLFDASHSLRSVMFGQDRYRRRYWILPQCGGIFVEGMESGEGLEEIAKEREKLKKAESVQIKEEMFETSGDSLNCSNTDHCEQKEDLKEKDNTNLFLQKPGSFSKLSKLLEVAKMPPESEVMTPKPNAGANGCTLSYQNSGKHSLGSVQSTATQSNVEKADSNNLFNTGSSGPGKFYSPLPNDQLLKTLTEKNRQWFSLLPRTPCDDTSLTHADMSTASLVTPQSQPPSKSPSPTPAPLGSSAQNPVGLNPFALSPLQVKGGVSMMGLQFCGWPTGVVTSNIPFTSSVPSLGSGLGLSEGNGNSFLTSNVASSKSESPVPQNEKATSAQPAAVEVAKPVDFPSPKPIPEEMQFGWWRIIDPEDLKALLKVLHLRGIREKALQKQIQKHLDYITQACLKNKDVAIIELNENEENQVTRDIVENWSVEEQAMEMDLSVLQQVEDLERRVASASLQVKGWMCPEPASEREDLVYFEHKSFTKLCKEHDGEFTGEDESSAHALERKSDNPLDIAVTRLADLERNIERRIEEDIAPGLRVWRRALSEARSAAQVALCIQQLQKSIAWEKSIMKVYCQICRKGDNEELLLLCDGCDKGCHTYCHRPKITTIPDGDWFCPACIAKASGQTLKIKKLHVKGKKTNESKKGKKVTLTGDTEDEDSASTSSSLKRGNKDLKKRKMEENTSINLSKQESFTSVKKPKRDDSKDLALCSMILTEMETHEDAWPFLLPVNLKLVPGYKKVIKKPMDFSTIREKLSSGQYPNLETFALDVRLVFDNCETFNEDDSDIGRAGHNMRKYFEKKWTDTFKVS
#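 BAZ2B 50 nM plus b-H3(5-23)K14Ac 50 nM, PBS pH 7.4/0.01% Tween-20, 30 min RT; compound added (max 110 uM), 30 min RT; streptavidin donor/Ni-chelate acceptor beads 10 ug/mL final, 20 min dark; AlphaScreen read.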
# GLS inh: inhibitors of human glutaminase (GLS). AID 624170. GLS enzymatic activity, qHTS titration. 410,000 tested, 0.21% active. Potency, µM (highest dose often 45.5 µM), for inactives: at the top dose activity change, negative = inhibition, actives largely listed as inhibitors. O94925; note: % is set by controls: 0 for no effect and ±100 for the full control effect
#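 hKGA in 45 mM KH2PO4 pH 8.2, 0.02% Tween-20 with pin-transferred compounds; 1 mM L-glutamine (stock) plus glutamate oxidase/HRP/Amplex Red coupling added. Fluorescence read initially and after 30 min at RT.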
# JMJD2A Tudor inh: blocks the human JMJD2A Tudor domain; Potency, µM (top dose mostly 114 µM), without a hit: at the top dose activity change, negative = inhibition, hits mostly inhibitors; O75164; 390,000 tested, 4.4% active; AID 504339; AlphaScreen JMJD2A-Tudor / H3K4me3 peptide binding; note: % is set by controls: 0 for no effect and ±100 for the full control effect; nearly all actives have a fitted effect of over 50% in size
# G9a block: inhibitors of human histone lysine methyltransferase G9a; G9a H3K9 monomethylation, AlphaScreen, 2 h; Potency, µM (titrated, usually from 102 µM), for the others: at the highest dose activity, negative = inhibition, hits mostly inhibitors; 350,000 tested, 8.8% active; AID 504332; note: % is set by controls: 0 for no effect and ±100 for the full control effect; nearly all actives have a fitted effect of over 75% in size
#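 Chemiluminescent proximity detection of H3K9 monomethylation, read after 10 min bead incubation in the dark. Reaction: 20 nM G9a, 500 nM biotin-H3K9 peptide, 20 uM SAM cofactor, 2 h, room temperature, following 15 min enzyme-compound preincubation.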
# * hit, by the source's call; ? = inconclusive; . = no result shown; [ ] = remark or other dose. Calls come from the whole dose curve; as a rule, active = well fitted curve in the direction sought with a large enough effect; inconclusive = small, poorly fitted or top-dose-only effect, or another doubt; inactive = no such curve, though single readings can be large; an effect the other way counts as inactive or inconclusive. Potency is the fitted concentration of half-maximal effect.
SMILES,HP1b binding inh,BAZ2B block,GLS inh,JMJD2A Tudor inh,G9a block
O=C(CSc1nc(-c2cccs2)cc(C(F)(F)F)n1)Nc1cc(OCC(F)(F)F)cc([N+](=O)[O-])c1,-4%,-7%,8%,22µM*,-17%[59 µM]
COc1cc(CN2CCCCCC2)cc(OC)c1,32%,0%,2%,-6%,13%
COc1ccc(C(=O)NC(=S)N2CCCc3ccccc32)cc1OC,-13%,?,-2%,?,?
CC(C)CCn1nnnc1CN1CCN(C(=O)c2ccco2)CC1,9%,-3%,1%,?,50µM*
COc1ccc(N2CCN(Cc3nc4c(c(=O)[nH]c(=O)n4C)n3CC(C)C)CC2)cc1,29%,-38%,-2%,-19%,25µM*
O=C1N(Cc2cccc(Cl)c2)C[C@@H]2C[C@@H](c3cccn3-c3cccnc3)N3CCC[C@@]123,2%,?,6%,?,50µM*
CCc1ccc(NS(=O)(=O)c2ccc(OC)c3ncccc23)cc1,33%,-3%[57.1 µM],-5%,-21%,-3%
Oc1ccc(NC(=S)Nc2ccccc2)cc1,19%,-17%,?,-10%,50µM*
O=[N+]([O-])c1ccc(/C=N/NS(=O)(=O)c2ccc(Cl)cc2)o1,24%,-38%,7%,?,3.5µM*
S=C(NCCN1CCOCC1)Nc1ccc(-c2nc3ccccc3[nH]2)cc1,8%,-26%,25%,-18%,45µM*
COc1ccc(CNC(=O)c2ccc(SC)cc2OC)cc1,35%,-5%,-1%,5%,16%[59 µM]
O=C(N/N=C/c1ccc(N2CCOCC2)s1)c1ccc(NS(=O)(=O)c2cccs2)cc1,25%,-19%,62%,-12%,.
CCNc1c(C(=O)O)ccc2c1C(=O)c1ccccc1C2=O,-30%,35µM*,0%,-27%,?
Cc1cc(OCC(=O)Nc2ncn[nH]2)ccc1Cl,43%,45µM*,7%,?,-37%[2.33 µM]
CCOc1cc(CNc2ccc3c(c2)OCCO3)cc(Br)c1OC,-69%,22µM*,-3%,40µM*,4µM*
Cc1cc(C)c(OCC(=O)Nc2ccc(S(=O)(=O)N3CCOCC3)cc2)c(C)c1,9%,-16%,6%,-18%,45µM*
O=[N+]([O-])c1ccc(/C=C/C2=NN(c3ccccc3)C(c3ccco3)C2)cc1 (configuration not stated),-20%[57 µM],50µM*,-13%,?,22µM*
COc1ccc(-c2ccc3c(N)c(C(=O)c4cccc(OC)c4)sc3n2)cc1,69%,-18%,3%,-9%,50µM*
COC(=O)c1ccc(C2Nc3ccc(/C(C)=N/NC(=O)C(OC)c4ccccc4)cc3C3C=CCC32)cc1 (configuration not stated),-21%,56µM*,13%,79µM*,7.1µM*
Cc1ccccc1OCCN1CCCC1,?,50µM*,2%,20µM*,.
NNC(=O)c1sccc1OCc1ccc(Cl)cc1Cl,38%,-18%,-2%,-7%[57.1 µM],-25%
c1ccc(CCCNc2ncccn2)cc1,-7%,31%,-2%,-15%[57.1 µM],-49%[59 µM]
Cc1cc(S(=O)(=O)NCCCN2CCOCC2)c(Cl)cc1Cl,20%,-1%,-13%,-1%,14%
Cc1cc(C2=NNC(=NC3CC3)SC2)c(C)n1-c1ccccc1F,?,?,33%,28µM*,?
O=c1c2cc(NC(=S)NC3CC3)ccc2nc2n1CCCCC2,39%,-7%,-5%,-17%,9%
SMILES,HP1b binding inh,BAZ2B block,GLS inh,JMJD2A Tudor inh,G9a block
CC1CN(C2CCN(S(=O)(=O)c3ccc4ccccc4c3)CC2)CC(C)O1 (configuration not stated),?,45µM*,0%,?,6.3µM*
CC1CCN(c2oc(-c3ccc(COc4ccccc4)o3)nc2C#N)CC1,-15%,?,0%,?,5µM*
OCCN1CCN(c2ncnc3nc[nH]c23)CC1,33%,-5%,3%,-11%,2%[59 µM]
O=C(C[n+]1cccc2ccccc21)c1ccc(Br)cc1,17%,-26%,4%,-9%,7%
CCOC(=O)c1cc2c(=O)n3ccccc3nc2n(Cc2ccco2)c1=NC(=O)c1cccc(Br)c1,28%,50µM*,?,-6%,?
Cc1ccccc1-c1noc(CNC(=O)c2ccco2)n1,13%,0%,3%,-14%,2%
Cc1nc2ccc3nc(NC(=O)c4ccc5c(c4)OCCO5)sc3c2s1,55%,-7%,1%,-31%,13%
Oc1ccc(O)c(-c2cnns2)c1,8.9µM*,-7%,?,3.2µM*,?
CC[C@H]1OC(=O)[C@H](C)[C@@H](O[C@H]2C[C@@](C)(OC)[C@@H](O)[C@H](C)O2)C(C)[C@@H](O[C@@H]2O[C@H](C)C[C@H](N(C)C)[C@@H]2O)[C@](C)(OC)C[C@@H](C)C(=O)[C@H](C)[C@@H](O)[C@]1(C)O (some centres not stated),.,.,8%,.,-2%[2.33 µM]
NS(=O)(=O)c1ccc(CNC(=O)/C=C/c2ccco2)cc1,?,56µM*,?,?,40µM*
CCOc1cc(/C=N/Nc2ccc(S(=O)(=O)Nc3ccccc3C(=O)O)cc2[N+](=O)[O-])cc(Cl)c1O,.,.,2%,.,.
CC(C)C[C@@H](CN1CCC[C@H]1CN1C(=O)C(=O)NC[C@@H]1Cc1ccc(O)cc1)N1C[C@H](Cc2ccc(O)cc2)N(CC2CCCCC2)C(=O)C1=O,.,.,23%,.,.
CC(NC(=O)c1cc(COc2cccc(C(F)(F)F)c2)on1)c1nccs1 (configuration not stated),39%,9%,9%,-11%,0%
CCOc1cc(CNc2ccc(O)cc2)cc(Br)c1OCc1ccccc1,?,?,37%,40µM*,?
Cc1sc(N)nc1-c1ccccc1,-6%,-13%,-4%,-31%,-50%
CC(=O)N1CCc2c(sc3c2c(=O)n(-c2ccccc2)c(=O)n3CC(=O)Nc2cccc(C)c2)C1,18%,-1%,-13%,-19%,0%[59 µM]
COC(=O)c1cc(S(=O)(=O)N2CCN(c3ccccc3F)CC2)c[nH]1,57%,-10%,-3%,-25%,5%[59 µM]
O=[N+]([O-])c1ccc(NCCNS(=O)(=O)c2ccccc2)cc1,-15%,-16%,4%,-24%,-41%
O=C(O)c1ccc(CN2C(=O)c3cccc4c([N+](=O)[O-])ccc(c34)C2=O)cc1,5%,50µM*,-3%,?,45µM*
COc1ccc(C(=O)NNC2=NS(=O)(=O)c3ccccc32)cc1OC,24%,?,10%,-4%,8%
O=C(OCC(=O)N1CCCC1=O)c1cccc([N+](=O)[O-])c1,12%,1%,0%,-32%,46%
